KB-V1 cytotox – qHTS assay for MDR1-selective chemotherapeutics: Primary screen using the drug-selected MDR subline cells KB-V1; KB-V1 MDR cells viability, CellTiter-Glo, 72 h; Potency, µM (titrated, usually from 46.1 µM), actives largely listed as cytotoxic; 400,000 tested, 3.4% active; AID 1347076, 2019; note: % is set by controls: 0 for no effect and ±100 for the full control effect; nearly all actives have a fitted effect of over 60% in size
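Readout: CellTiter-Glo luminescence, 10 min after addition. Cells: KB-V1 MDR subline, 72 h at 37 degrees C with compound. Analysis: corrected, normalized data fitted to concentration-effect curves.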
HepG2 tox – qHTS for Inhibitors of TGF-b: Cytotox Counterscreen; AID 588856, 2011; Potency, µM (top dose mostly 46.1 µM), for inactives: top-dose activity change, negative = cytotoxicity, hits mostly cytotoxic; 410,000 tested, 0.76% active; HepG2 CAGA-GFP viability, ATP luminescence, 18 h
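CellTiter-Glo luminescence gave cytotoxicity after 18 hours at 37 degrees C. The cells were HepG2 CAGA-GFP in 1% FBS DMEM, stimulated with 500 pg/mL TGF-beta after compound addition. %Activity was normalised to no-cell wells (complete cell-killing) and DMSO (no toxicity), and curves were fitted and classified.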
TGFb inhibitor – qHTS for Inhibitors of TGF-b | HepG2 CAGA-GFP TGF-b/SMAD3 reporter, GFP fluorescence, 18 h; TGF-beta stimulated, 500 pg/mL final | Potency, µM (highest dose often 46.1 µM), without a hit: top-dose activity, negative = inhibition, hits mostly inhibitors | 410,000 tested, 1.2% active; note: % is set by controls: 0 for no effect and ±100 for the full control effect; nearly all actives have a fitted effect of over 65% in size
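Inhibition was scored as loss of TGF-beta-induced (500 pg/mL final, 18 hours, 37 degrees C) GFP in HEPG2 cells carrying a CAGA-GFP reporter, in DMEM with 1% FBS. Well GFP was summed per cell; Activity was normalised to unstimulated and stimulated DMSO wells, then concentration-response fitting.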
HT1080 IDH1KD tx – qHTS for induction of synthetic lethality in tumor cells producing 2HG: qHTS for the HT-1080-IDH1KD cell line | HT-1080 IDH1 knockdown viability, ATP luminescence, 48 h | Potency, µM (titrated, usually from 46.1 µM), without a hit: at the top dose activity, negative = toxicity, hits mostly cytotoxic | 360,000 tested, 2% active;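 note: 0% = DMSO wells and -100% = cell-free medium wells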
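Luminescent ATP read-out (CellTiter-Glo, 10 min at room temperature) after 48 h compound exposure at 37 °C gave viability of IDH1-knockdown HT-1080 cells. Activity was normalised to DMSO and cell-free wells, then fitted as concentration-response curves.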
KB-3-1 cytotox – qHTS assay for MDR1-selective chemotherapeutics: Primary screen using the parental adenocarcinoma cell KB-3-1. KB-3-1 viability, CellTiter-Glo ATP luminescence, 72 h. Potency, µM (series often up to 46.1 µM), hits mostly cytotoxic. 400,000 tested, 1.4% active; note: % is set by controls: 0 for no effect and ±100 for the full control effect; nearly all actives have a fitted effect of over 60% in size
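Luminescent ATP read-out (CellTiter-Glo) measures survival of drug-naive KB-3-1 cells after 72 h compound exposure at 37 °C. Titration series was screened from lowest to highest concentration, with DMSO vehicle plates as background controls.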
HT1080NT lethal – qHTS for induction of synthetic lethality in tumor cells producing 2HG: qHTS for the HT-1080-NT fibrosarcoma cell line; HT-1080-NT fibrosarcoma viability, CellTiter-Glo ATP luminescence, 48 h; Potency, µM (doses to about 46.1 µM), without a hit: at the top dose activity, negative = less viability, hits mostly cytotoxic; 360,000 tested, 1.6% active; AID 686970, 2013;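 note: NT is the 2HG producing partner of a matched IDH1 knockdown line; 0% = DMSO-treated cells and -100% = media-only wells without cells; nearly all actives have a fitted effect of over 55% in size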
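Viability of the 2HG-overproducing fibrosarcoma line after 48 hours of compound exposure at 37 degrees C was determined by luminescence with CellTiter-Glo, and concentration-effect curves were then fitted and categorized.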
Numbers without * were called inactive; i = inactive; ? = inconclusive; · = no result shown; ! = not confirmed by another sample. Most compounds without a hit are left out; they make up all but 6.6% or so of the library. Calls come from the whole dose curve; as a rule, active = well fitted curve in the direction sought with a large enough effect; inconclusive = small, poorly fitted or top-dose-only effect, or another doubt; inactive = no such curve, though single readings can be large; an effect the other way counts as inactive or inconclusive. Potency is the fitted concentration of half-maximal effect.

SMILES	KB-V1 cytotox	HepG2 tox	TGFb inhibitor	HT1080 IDH1KD tx	KB-3-1 cytotox	HT1080NT lethal
O=C(CCS(=O)(=O)c1ccc(Cl)cc1)Nc1cccc(S(=O)(=O)N2CCCCCC2)c1	21µM*	0%	?	-5%	i	3%
CC(=O)OC1CC(OC2C(O)CC(OC3C(O)CC(OC4CCC5(C)C(CCC6C5CC(O)C5(C)C(C7=CC(=O)OC7)CCC65O)C4)OC3C)OC2C)OC(C)C1OC1OC(CO)C(O)C(O)C1O (stereo unspecified)	0.92µM*!	-47%	1.4µM*	0.21µM*	?	0.37µM*
Cc1ccc(O)c(C(=O)c2cc(C(=O)NCCC(C)C)c(=O)n(CCC(C)C)c2)c1	?	8%	?	-6%	i	-9%
CN1CCN(CCOC2c3ccccc3CSc3ccc(Cl)cc32)CC1 (stereo unspecified)	?	-46%	?	?	?	16µM*
c1cncc(CNC2CCCCC2)c1	?	0%	-6%	6%	i	3%
COc1ccc(C(=O)CN2CCOCC2)cc1	i	-42%	?	·	i	·
COC[C@H]1OC(=O)c2coc3c2[C@@]1(C)C1=C(C3=O)[C@@H]2CCC(=O)[C@@]2(C)C[C@H]1OC(C)=O	?	-28%	?	23µM*	21µM*	?
CC1CC2CC(=O)CCC2(C)C2CCC3(C)C(O)CCC3C12 (stereo unspecified)	5.8µM*	10%	13%	13%	?	8%
Cc1c(P(=S)(c2ccccc2)c2ccccc2)[n+]2ccccc2n1C	?	0%	-6%	-20%	2.6µM*!	-22%
C=C1C(=O)O[C@@H]2C[C@@H](C)[C@@H]3C4OC4C(=O)[C@@]3(C)[C@@H](O)[C@H]12 (stereo partly specified)	i	-88%	2.8µM*	9.2µM*	i	15µM*
Cc1cccc(N(CC(=O)NCCSc2ccc(Cl)cc2)S(=O)(=O)c2ccccc2)c1C	·	-20%	?	·	·	·
COc1cccc(NC(=O)c2cccn(Cc3ccccc3C)c2=O)c1	i	-13%	?	·	?	·
Cc1oc(-c2ccccc2Cl)nc1CN1C(=O)CN=C(c2ccccc2)c2cc(Cl)ccc21	i	5%	-1%	·	i	·
COc1ccc(CC(=O)N2C[C@H]3C[C@@H](C2)c2cccc(=O)n2C3)cc1	i	5%	14%	0%	i	12%
O=C(c1cc(C(=O)NCc2ccc(Cl)cc2)c(=O)n(Cc2ccc(Cl)cc2)c1)c1cc(F)ccc1O	7.3µM*	-4%	1%	-19%	?	-16%
O=c1[nH]c(O)c(C=NC2CCCCC2)c(=O)[nH]1	i	0.63µM*	5%	-1%	i	5%
CCCN1CCO[C@@H]2c3cc(O)ccc3OC[C@H]21	i	-23%	-9%	8%	i	7%
CN1CC=C(/C=C/c2ccc(-c3ccccc3)cc2)CC1	i	11µM*	?	-13%	i	-17%
O=C(NCCc1ccccc1)[C@@H]1CC=C[C@@H]2CCN(Cc3ccc(Cl)c(Cl)c3)C(=O)[C@@H]21	16µM*!	-18%	?	-29%	?	-22%
Cc1ccc2c(Cl)cc(Cl)c(O)c2n1	i	-30%	13µM*	8.2µM*	i	-24%
Cc1cc2c(cc(C(=O)N3CCC(C(=O)NC4CCCC4)CC3)n2Cc2c(F)cccc2Cl)o1	?	-22%	?	3%	i	1%
COCC(=O)Nc1nnc(SCC(=O)NCc2cccs2)s1	i	-1%	?	3%	i	0%
Cc1nc(-c2cccc(NC(=O)c3ccc(Cl)c(S(=O)(=O)N4CCCC4)c3)c2)cs1	?	-9%	?	-20%	?	-8%
COc1ccc(NP(=O)(Oc2cccc(C)c2)Oc2cccc(C)c2)cc1OC	?	-43%	16µM*	1%	?	-9%
CN1CC[C@@]2(C)c3cc(O)ccc3N(C)[C@@H]12	i	18µM*!	?	?	?	23µM*
SMILES	KB-V1 cytotox	HepG2 tox	TGFb inhibitor	HT1080 IDH1KD tx	KB-3-1 cytotox	HT1080NT lethal
Clc1ccc(Cc2nn3c(Cn4nnc5ccccc54)nnc3s2)cc1	4.1µM*	-30%	23%	?	i	-4%
COc1ccc(CNC(=O)CCS(=O)(=O)c2ccc3c(c2)oc(=O)n3C)cc1	i	10%	7%	15%	i	6%
c1ccc(CCn2nnnc2CN2CCC(n3nnc4ccccc43)CC2)cc1	5.8µM*	1%	0%	-4%	i	-6%
C=C1[C@@H](C)[C@H]2[C@H](Cc3ccccc3)NC(=O)[C@]23OC(=O)/C=C/[C@H](O)CCC[C@@H](C)C/C=C/[C@H]3[C@@H]1O	?	-36%	?	0.73µM*	i	1.3µM*
CC(C)OCCCNC(=O)c1c(N)n(Cc2cccs2)c2nc3ccccc3nc12	?	22µM*	18µM*	?	?	18µM*
C[C@]12CC[C@@H]3c4cc(O)c(O)cc4CC[C@H]3[C@@H]1CC[C@@H]2O	13µM*	-21%	?	6.5µM*	6.5µM*	?
COc1cc([N+](=O)[O-])cc([N+](=O)[O-])c1N	i	12%	3%	·	i	·
